# Experimental data as given in PubChem BioAssay (NCATS).
# Results filed as inconclusive are left out. A call without a number means that no potency is given here. Activity calls are given as the source filed them. The call rests on the fitted dose curve; in most records, active means well fitted cell-killing curve with a large enough effect; inconclusive means small, poorly fitted or top-dose-only effect, or effect the other way; inactive means flat fitted curve, though single readings scatter.
# Tested on: CAOV3
# Assay: Primary qHTS to identify gynecologic anti-cancer compounds using libraries of approved drugs and bioactive compounds (AID 1345084); further: nearly all actives have a fitted effect of over 55% in size
# Settings: Gynecologic cancer cell panel viability, ATPlite luminescence, 48 h; series mostly up to 57.5 µM
# Source text: National Center for Advancing Translational Sciences [NCATS] Assay Overview: Chemotherapeutic drug responses vary from cancer to cancer and from patient to patient. These variations could be caused by a number of factors including patient genomic background, tumor mutations, tumor heterogeneity, and aspects of drug treatment. Chemotherapeutic drug resistance is also a common issue and can lead to ineffective treatment and patient death. Here we have profiled the cell killing effects of thousands of compounds to characterize the responses in three gynecological cancers, identify cancer-selective compounds, and understand the diversity of responses to these compounds from pan-cancer suppressors to single cell line selective compounds. In this assay, we screened a 7,914 compound drug library that included approved drug and bioactive compounds in six ovarian, three cervical, and […] placental cancer cell lines using the ATPlite assay for cell viability. […] The cervical cancer cell lines included HeLa, Ca Ski, and C-33 A. The placental cancer cell lines included JEG-3. HEK 293T cells were used as the control cell line to determine the selectivity index. ATPlite is a luminescence based assay reliant on the conversion of a luciferase substrate to light in the presence of ATP. As a cytotoxic compound will suppress growth and decrease the number of cells, the concentration of ATP will decrease, and less light signal will be detected in the well.
# Assay Protocol Summary: 1,000 cells in 4 uL of media were dispensed into white, solid bottom 1536-well plates using a Multidrop Combi (Thermo Scientific). The Assay plates were incubated for 16 hours at 37 C with 5% CO2 in assay plates, followed by the addition of 23 nL of DMSO or drug dissolved in DMSO. Each compound was assayed in five concentrations (0.092, 0.46, 2.3, 11.5, and 57.5 uM), using the automated Wako 1536 Pin Tool workstation and incubated at 37 C with 5% CO2 48 hours. 4 uL of ATPlite, the ATP monitoring reagent, was then added to the each well of the assay plates using the Multidrop Combi reagent dispenser followed by incubation for 15 minutes at room temperature. The resulting luminescence was measured using the ViewLux plate reader.
# Potency means the concentration at half of the fitted maximal effect.
row,SMILES,Potency
1,C[C@H]1CNCCc2ccc(Cl)cc21,inactive
2,Nc1ccccc1C(=O)OCC(O)CO (stereo not given),inactive
3,CC(C)C(Br)C(=O)NC(N)=O (stereo not given),inactive
4,CCN1CCCC1CNC(=O)C(O)(c1ccccc1)c1ccccc1 (stereo not given),inactive
5,C[C@]12CC[C@H]3[C@@H](CC=C4C[C@@H](O)CC[C@@]43C)[C@@H]1CC[C@@H]2O,inactive
6,Cc1c(Cl)c(=O)oc2cc(OP(=O)(OCCCl)OCCCl)ccc12,inactive
7,COc1cc(CC#N)cc(OC)c1OC,inactive
8,CC(CC(C#N)(c1ccccc1)c1ccccc1)N(C)C (stereo not given),inactive
9,O=c1n(Cl)c(=O)n(Cl)c(=O)n1Cl,inactive
10,NC1(c2ccccc2)CCCCC1,inactive
11,CCOP(=S)(OCC)O/N=C(\C#N)c1ccccc1,inactive
12,CC(CC(C(N)=O)(c1ccccc1)c1ccccc1)N(C)C (stereo not given),inactive
13,Cc1nnc2n1-c1sc(CCC(=O)N3CCOCC3)cc1C(c1ccccc1Cl)=NC2,inactive
14,COc1ccc(OC)c(CC(C)N)c1 (stereo not given),inactive
15,CCS(=O)(=O)C(C)(C)S(=O)(=O)CC,inactive
16,CCOC(=O)C(c1c(O)c2ccccc2oc1=O)c1c(O)c2ccccc2oc1=O,inactive
17,COc1ccc2[nH]cc(CCN(C(C)C)C(C)C)c2c1,inactive
18,CCO[C@H]1O[C@@H]2OC3(C)CC[C@H]4[C@H](C)CC[C@@H]([C@H]1C)[C@@]24OO3,inactive
19,CCC1(CC)C(=O)NC(=O)NC1=O,inactive
20,CC[n+]1c(-c2ccccc2)c2cc(N)ccc2c2ccc(N)cc21,12.6 µM (active)

row,SMILES,Potency
1,COP(=S)(OC)Oc1ccc(S(N)(=O)=O)cc1,inactive
2,Nc1ccc(N)cc1,inactive
3,CC1N=C(N)OC1c1ccccc1 (stereo not given),inactive
4,C[C@H]1C(=O)O[C@@H]2CCN3CC=C(COC(=O)[C@](C)(O)[C@]1(C)O)[C@H]23,inactive
5,COc1cc(CC(C)N)c(OC)cc1Br (stereo not given),inactive
6,CCC1(c2cccc(O)c2)CCCCN(C)C1 (stereo not given),inactive
7,CCCCC1C(=O)NC(=O)N(C2CCCCC2)C1=O (stereo not given),inactive
8,COP(=S)(OC)Oc1ccc(Sc2ccc(OP(=S)(OC)OC)cc2)cc1,inactive
9,OC(O)C(Cl)(Cl)Cl,inactive
10,CCNc1nc(Cl)nc(NCC)n1,inactive
11,NCc1cccnc1,inactive
12,CC(C)=C[C@@H]1[C@@H](C(=O)OCc2coc(Cc3ccccc3)c2)C1(C)C,inactive
13,CN(C)CCc1c[nH]c2ccccc12,inactive
14,CN1C2CCC(C)(C)C1CC(OC(=O)C(O)(c1cccs1)c1cccs1)C2 (stereo not given),inactive
15,CCC1(c2ccccc2)CCC(=O)NC1=O (stereo not given),inactive
16,CC(Cc1ccccc1)NCCCCl (stereo not given),inactive
17,ClCCCN1CCN(c2cccc(Cl)c2)CC1,inactive
18,OC(c1ccccc1)(c1ccccc1)C1CCNCC1,inactive
19,C[C@]12CC[C@H]3[C@@H](CCC4=CC(=O)CC[C@@]43C)[C@@H]1CC[C@@H]2C(=O)O,inactive
20,O=C(CBr)Nc1ccc(Cl)cc1C(=O)c1ccccc1F,inactive
